High-throughput results (PubChem)
A selection: hits, their analogues and other compounds. The true share with any hit is near 8.5%.
GoLoco inh red = inhibitors of human Gai1-RGS12 GoLoco interaction (red fluorophore); Gai1:RGS12 GoLoco peptide FP, rhodamine, 10 min; Potency, µM (top dose mostly 61.6 µM), for inactives: top-dose activity, negative = inhibition, hits mostly inhibitors; 0.44% of 230,000 active; AID 880; active = well fitted inhibition curve with a large enough effect, not every such curve was filed as active; inactive = no such curve, though single readings can be large or run the other way; also: potency is read from the fitted curve at half-maximal effect; nearly all actives have a fitted effect of over 30% in size
Coupling enz = counter-screen for Giardia aldolase inhibitors: coupling enzyme system. coupling enzyme system counterscreen, AmpLite Red fluorescence. activity change, negative = inhibition, % at 58.2 µM, hits read low. 0.67% of 290,000 active. AID 2472; in the data active = activity change below about -30%
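Counterscreen of the coupled detection system alone, without aldolase: glyceraldehyde-3-phosphate coupling enzymes plus AmpLite Red readout. Compounds at 57.5 uM final, 10 min RT preincubation, 20 min RT reaction, fluorescence 525/598 nm.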
Sfp PPTase inh = Sfp phosphopantetheinyl transferase inhibition. Biochemical Sfp PPTase activity, qHTS. Potency, µM, for the others: largest response in the series, negative = inhibition, most hits filed as inhibitors. Q9F4F7. AID 1490. 3.5% of 310,000 active;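 also: the enzyme is Sfp with the accession as filed and its product quenches rhodamine fluorescence; potency is read from the fitted curve at half-maximal effect; 0% = enzyme reaction without inhibitor and -100% = no enzyme wells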
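Sfp 15 nM + cpd, 15 min RT; start w/ rhodamine-CoA 5 uM, BHQ-2-YbbR 12.5 uM (final); 50 mM Hepes pH 7.6, 10 mM MgCl2, 0.01% NP-40, 0.01% BSA; read 525/598 nm at 0 and 30 min.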
KDM4E inh = blocks human JMJD2E demethylase activity; B2RXH2; JMJD2E catalytic domain, FDH-coupled NADH fluorescence (FDH is formaldehyde dehydrogenase); Potency, µM (series often up to 57.1 µM), without a hit: at the highest dose activity change, negative = inhibition, actives largely listed as inhibitors; 1.6% of 230,000 active; AID 2147; active = well fitted inhibition curve with a large enough effect, not every such curve was filed as active; inconclusive = small, poorly fitted or top-dose-only effect, or another doubt; inactive = no such curve, though single readings can be large or run the other way;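 also: potency is read from the fitted curve at half-maximal effect; 0% = wells with enzyme and -100% = buffer wells without enzyme; nearly all actives have a fitted effect of over 50% in size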
Target sequence (B2RXH2 1-337 limits assumed): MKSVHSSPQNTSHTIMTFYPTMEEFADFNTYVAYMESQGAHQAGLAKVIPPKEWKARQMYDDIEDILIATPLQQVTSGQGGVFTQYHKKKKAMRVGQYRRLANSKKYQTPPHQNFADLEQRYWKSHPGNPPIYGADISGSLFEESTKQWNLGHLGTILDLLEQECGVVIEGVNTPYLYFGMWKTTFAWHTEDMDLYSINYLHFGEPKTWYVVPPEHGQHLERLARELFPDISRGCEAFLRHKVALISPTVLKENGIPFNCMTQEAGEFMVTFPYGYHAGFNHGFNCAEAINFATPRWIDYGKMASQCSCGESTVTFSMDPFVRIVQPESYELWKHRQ
ALDH1A1 block = inhibitors of human aldehyde dehydrogenase 1A1. Purified ALDH1A1, NADH fluorescence, propionaldehyde substrate. Potency, µM (doses to about 75.3 µM), inactives show top-dose activity, negative = inhibition, actives largely listed as inhibitors. 7.3% of 220,000 active. AID 1030; active = well fitted inhibition curve with a large enough effect, not every such curve was filed as active; inconclusive = small, poorly fitted or top-dose-only effect, or another doubt; inactive = no such curve, though single readings can be large or run the other way;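 also: potency is read from the fitted curve at half-maximal effect; plate controls were no enzyme wells and a reference inhibitor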
NPSR antag = antagonists of human neuropeptide S receptor cAMP signaling. CHO-NPSR cells, cAMP TR-FRET, antagonist mode. Potency, µM (highest dose often 38.3 µM), inactives show at the highest dose activity change, negative = inhibition, hits mostly inhibitors. 1% of 220,000 active; also: potency is read from the fitted curve at half-maximal effect; nearly all actives have a fitted effect of over 50% in size
Target sequence (Q6W5P4 whole entry, looked up): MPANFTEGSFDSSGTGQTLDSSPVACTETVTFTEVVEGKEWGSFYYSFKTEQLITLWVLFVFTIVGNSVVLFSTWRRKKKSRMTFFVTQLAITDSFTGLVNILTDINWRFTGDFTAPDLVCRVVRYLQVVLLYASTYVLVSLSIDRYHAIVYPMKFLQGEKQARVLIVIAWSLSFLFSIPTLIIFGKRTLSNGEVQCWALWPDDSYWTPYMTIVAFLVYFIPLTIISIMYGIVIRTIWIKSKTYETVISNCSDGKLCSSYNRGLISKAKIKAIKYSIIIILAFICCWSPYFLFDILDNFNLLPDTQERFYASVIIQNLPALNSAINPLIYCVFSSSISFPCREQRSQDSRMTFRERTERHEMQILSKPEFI
Numbers without * were called inactive; [ ] = dose if it differs, or a comment. Unless noted, calls follow the shape of the dose curve; as a rule, active = well fitted curve in the direction sought with a large enough effect; inconclusive = small, poorly fitted or top-dose-only effect, or another doubt; inactive = no such curve, though single readings can be large; an effect the other way counts as inactive or inconclusive. Unless noted, % is scaled to controls: 0 for no effect and ±100 for the full control effect.

`CCCN1CN(Cc2ccccc2)CC2=C1CC(C)(C)CC2=O` gave GoLoco inh red 2%, Coupling enz 0, Sfp PPTase inh inconclusive, KDM4E inh inconclusive, ALDH1A1 block 7.9µM* and NPSR antag -14%[46.1 µM].
Screening CC(C)c1ccccc1NC(=O)COc1ccc2c(=O)c(Oc3ccc4ccccc4c3)coc2c1 returned GoLoco inh red 18%, Coupling enz -2, Sfp PPTase inh 8%, KDM4E inh -14%, ALDH1A1 block 11% and NPSR antag -17%.
CC(C)CN1C(=O)CC(Sc2ccccc2C(=O)O)C1=O (stereo not drawn) was read as GoLoco inh red 1%, Coupling enz 6, Sfp PPTase inh -5%, KDM4E inh 3%, ALDH1A1 block 18µM* and NPSR antag -1%[46.1 µM].
`O=C(O)c1cc(=O)cc(C(=O)O)[nH]1` gave GoLoco inh red 2%, Coupling enz 1, Sfp PPTase inh 40µM*, KDM4E inh -8%, ALDH1A1 block -5% and NPSR antag 9%[46.1 µM].
Cc1ccc(C)c(NC(=O)COc2cccc3c2CCN(Cc2ccccc2)C3=O)c1 was read as GoLoco inh red 5%, Coupling enz 2, Sfp PPTase inh -22%, KDM4E inh -7%, ALDH1A1 block -9% and NPSR antag -19%.
`COc1ccccc1N1CCN(C(=O)c2cc3c(s2)CCCCC3)CC1` gave Sfp PPTase inh -9%.
Screening COC(=O)N1[C@H](Cc2ccccc2)C=C[C@]1(C)C(=O)O returned GoLoco inh red -1%, Coupling enz -1, Sfp PPTase inh 1%, KDM4E inh -6%, ALDH1A1 block -10% and NPSR antag -6%.
Screening CC1=NN(c2ccc(C(=O)O)c(N)c2)C(=O)C1 returned GoLoco inh red -13%, Coupling enz -37*, Sfp PPTase inh inconclusive, KDM4E inh inconclusive, ALDH1A1 block inconclusive and NPSR antag 15%.
For CN(C)C1(CNC(=O)C2CCN(S(=O)(=O)c3ccccc3C(F)(F)F)CC2)CCCCC1 the results were Sfp PPTase inh 20%.
`COC(=O)c1cnc(Oc2ccc(NC(=O)NC(=O)c3ccccc3Cl)cc2)cc1C(F)(F)F` gave GoLoco inh red 1%, Coupling enz 0, Sfp PPTase inh 20%, KDM4E inh -3%, ALDH1A1 block 11% and NPSR antag 31%.
`CCOc1ccccc1NC(=O)CSc1nnnn1-c1ccccc1` gave GoLoco inh red 68%, Coupling enz 0, Sfp PPTase inh 10%, KDM4E inh -6%, ALDH1A1 block 16µM* and NPSR antag -9%[46.1 µM].
COc1ccc(C(c2nnnn2CCc2ccccc2)N2CCN(C)CC2)cc1OC (stereo not drawn) was read as GoLoco inh red 0%, Coupling enz 0, Sfp PPTase inh 1%, KDM4E inh 9%, ALDH1A1 block 10% and NPSR antag -4%[46.1 µM].
Screening CCOC(=O)CSc1nc2c(sc(=S)n2-c2ccccc2)c(=O)n1-c1ccc(OC)cc1OC returned Coupling enz 1 and Sfp PPTase inh 32µM*.
`O=C(Nc1ncc([N+](=O)[O-])s1)c1cccc([N+](=O)[O-])c1` gave GoLoco inh red 1%, Coupling enz -41*, Sfp PPTase inh 12%, KDM4E inh 6% and NPSR antag 5µM*.
CSCCC(NC(=O)c1ccccc1)C(=O)N/N=C(\C)c1ccccc1 (stereo not drawn) was read as GoLoco inh red 5%, Coupling enz 0, Sfp PPTase inh 8%, KDM4E inh -2%, ALDH1A1 block 21% and NPSR antag 7%.
Cc1cc(O)c(/C=N/Nc2ccc(Cl)cc2)c(=O)o1 was read as GoLoco inh red 6%, Coupling enz 1, Sfp PPTase inh 79µM*, KDM4E inh -10%, ALDH1A1 block 4% and NPSR antag -24%[46.1 µM].
O=C(C1=C[C@@H](c2ccccc2)C[C@@H](OCc2ccc(CO)cc2)O1)N1CCCCCCC1 was read as GoLoco inh red 6%, Coupling enz 0, Sfp PPTase inh -4%, KDM4E inh -17%, ALDH1A1 block 25µM* and NPSR antag inconclusive.
COc1cccc(Oc2nnnn2-c2ccccc2)c1 was read as Coupling enz 0, Sfp PPTase inh 20%, KDM4E inh 0%, ALDH1A1 block inconclusive and NPSR antag -11%[46.1 µM].
Screening Cc1nn(-c2ccccc2)c2c1C(c1ccncc1)C(C#N)=C(N)O2 (stereo not drawn) returned GoLoco inh red -9%, Coupling enz -1, Sfp PPTase inh inconclusive, KDM4E inh -20%, ALDH1A1 block 14µM* and NPSR antag -18%[46.1 µM].
For Cc1cc(C)n2c(SCC(=O)NCc3ccc4c(c3)OCO4)nnc2n1 the results were GoLoco inh red -15%, Coupling enz -1, Sfp PPTase inh 71µM*, KDM4E inh -4% and NPSR antag 22%.
Cc1cc(C(=O)CN2CCCCC2)c(C)n1-c1ccc(F)cc1 was read as GoLoco inh red 6%, Coupling enz 2, Sfp PPTase inh 7%, KDM4E inh inconclusive, ALDH1A1 block -6% and NPSR antag 17%.
Screening CC(C)C[C@@H](CC(=O)N[C@@H](CCC(=O)O)CC(=O)O)NC(=O)[C@@H]1CNCC[C@H]1NC(=O)C[C@@H](NC(=O)C[C@H](Cc1c[nH]c2ccccc12)NC(=O)[C@@H]1CNCC[C@H]1N)C(C)C returned GoLoco inh red -2%, Coupling enz 0, Sfp PPTase inh -23%, KDM4E inh -20% and ALDH1A1 block -16%.
For C/C(=C1/C(=O)N(c2ccc([N+](=O)[O-])cc2)N=C1c1ccccc1)N(C)C the results were GoLoco inh red 3%, Coupling enz -1, Sfp PPTase inh 13%, KDM4E inh 2%, ALDH1A1 block -8% and NPSR antag -10%[46.1 µM].
For C=CCOc1c(Cl)cc(CNc2nccs2)cc1OC the results were GoLoco inh red -11%, Coupling enz -8, Sfp PPTase inh -1%, KDM4E inh 7%, ALDH1A1 block 13µM* and NPSR antag -10%.
O=[N+]([O-])c1ccc(N=Cc2sc3ccccc3c2O)cc1 was read as GoLoco inh red 9%, Coupling enz 4, Sfp PPTase inh 11%, KDM4E inh inconclusive, ALDH1A1 block inconclusive and NPSR antag -2%.
O=C(/C=C/c1ccc(S(=O)(=O)NCc2ccco2)cc1)NCc1ccccc1Cl was read as Coupling enz 1, Sfp PPTase inh 18%, KDM4E inh -2%, ALDH1A1 block 28µM* and NPSR antag -21%[46.1 µM].
Screening COc1cc(-c2cc(=O)c3c(O)c(OC)c(OC)c(O)c3o2)ccc1O returned GoLoco inh red 0%, Coupling enz -5, Sfp PPTase inh 5µM*, KDM4E inh 20µM*, ALDH1A1 block 28µM* and NPSR antag -2%.
Cc1cc(N=NC(=O)c2ccccc2)ccc1O was read as GoLoco inh red -23%, Coupling enz -10, Sfp PPTase inh 50µM*, KDM4E inh inconclusive, ALDH1A1 block 22µM* and NPSR antag 20%.
`CCOc1cc(C(=S)N2CCOCC2)ccc1OS(=O)(=O)c1ccc(C)cc1` gave Coupling enz 4 and Sfp PPTase inh -27%.
